Values joined by “and” are separate entries in the source; they are usually repeats but may differ in a detail not shown here. Equal values may be shown once. Results filed as inconclusive are left out. A number with no mark means an inactive call. Active and inactive are the calls of the source. Calls come from the whole dose curve; as a rule, active = well fitted cell-killing curve with a large enough effect; inconclusive = small, poorly fitted or top-dose-only effect; inactive = flat fitted curve, though single readings scatter.
Columns and labels:
[1] = Cellular viability qHTS for adrenocortical cancer (ACC) cell line SW-13 (AID 1963989); conditions: SW-13 ACC cells viability, CellTiter-Glo, 48 h; activity (max response): hits give low values; note: nearly all actives have a fitted effect of over 65% in size;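 for activity (max response): cells grown in serum-free medium with ITS supplement; % is set by controls: 0 for no effect and ±100 for the full control effect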
Procedure, shortened: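 Viability was read as CellTiter-Glo luminescence after 48 h compound treatment (up to 46 uM final) of SW-13 cells grown serum-free; titration curves were fit with a four-parameter logistic model to give IC50 and efficacy.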

[2] = Cellular viability qHTS for adrenocortical cancer (ACC) cell line NCI-H295R (AID 1963990); note: nearly all actives have a fitted effect of over 60% in size;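 for activity change, negative = viability loss: 0% = DMSO only wells and -100% = full killing with cytotoxic reference compound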
Procedure, shortened: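 CellTiter-Glo ATP luminescence, read 48 h after compound addition, measured viability of NCI-H295R adrenocortical cells grown serum-free with ITS. Final concentrations spanned up to 46 uM. Data normalized to DMSO and doxorubicin, fitted for IC50 and maximal response.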
Potency is the fitted concentration of half-maximal effect.

## Cc1cc(Nc2cc(N3CCN(C)CC3)nc(/C=C/c3ccccc3)n2)n[nH]1
[1]
  Potency: 25.1 µM (active)
[2]
  Potency: 10 µM (active)

## Cc1ccc(O)c2ncccc12
[1]
  activity (max response): 11.9%
[2]
  Potency: 20.6 µM (active)

## Cc1ccc(C(C)C)c(O)c1
[1]
  activity (max response): 10.4%
[2]
  Potency: inactive

## CCN(CC)CCNC(=O)COc1ccc(OC)cc1
[1]
  activity (max response): -8.99%
[2]
  Potency: inactive

## CCOc1cc(/C=C2/C(=O)N(c3ccccc3)N=C2C)cc(Cl)c1OCC(=O)OC
[1]
  activity (max response): -5.72%
[2]
  Potency: inactive

## COc1c(C)cc(NC(=O)c2nn(Cc3ccc(F)cc3)c3c2CN(C(=O)c2ccc[nH]2)C[C@]3(C)C(N)=O)cc1C
[1]
  activity (max response): -5.75%
[2]
  Potency: inactive

## CCOc1ccccc1O[C@H](c1ccccc1)[C@H]1CNCCO1
[1]
  activity (max response): -2.45%
[2]
  Potency: inactive

## Oc1cccc(O)c1
[1]
  activity (max response): 6.94%
[2]
  Potency: inactive

## CO[C@]12C[C@@H](COC(=O)c3cncc(Br)c3)CN(C)[C@@H]1Cc1cn(C)c3cccc2c13
[1]
  activity (max response): 3.85%
[2]
  Potency: inactive

## CN1CCC(=C2c3ccccc3Sc3ccccc32)CC1
[1]
  Potency: 23.1 µM (active)
[2]
  Potency: 8.2 µM (active)

## Nc1ccc(N=Nc2ccccc2)c(N)n1
[1]
  activity (max response): -2.95%
[2]
  Potency: inactive

## N=C1S/C(=C\c2ccc(-c3ccc4c(c3)C(=O)NC4=O)o2)C(=O)N1c1ccc(Br)cc1
[1]
  activity (max response): 2.9%
[2]
  Potency: inactive

## NCc1ccccc1Sc1ccccc1CO
[1]
  activity (max response): -6.09%
[2]
  Potency: inactive

## Fc1ccc(-c2nc(-c3ccccc3F)[nH]c2-c2ccncc2)cc1
[1]
  activity (max response): -20.2%
[2]
  Potency: inactive

## C#CC1(O)CC[C@H]2[C@@H]3CCC4=CCCC[C@@H]4[C@H]3CC[C@@]21C (stereo not given in full)
[1]
  activity (max response): 6.47%
[2]
  Potency: inactive

## CC1(C)O[C@@H]2C[C@H]3[C@@H]4CCC5=CC(=O)C=C[C@]5(C)[C@H]4[C@@H](O)C[C@]3(C)[C@]2(C(=O)CO)O1
[1]
  activity (max response): -6.19%
[2]
  Potency: inactive

## CS(=O)(=O)c1ccc([C@@H](O)[C@@H](CF)NC(=O)C(Cl)Cl)cc1
[1]
  activity (max response): -12.7%
[2]
  Potency: inactive

## Cc1ccc(/C(=C\CN2CCCC2)c2ccccn2)cc1
[1]
  activity (max response): 2.73%
[2]
  Potency: inactive

## COC(=O)c1c(Cl)c(Cl)c(C(=O)OC)c(Cl)c1Cl
[1]
  activity (max response): 12.2%
[2]
  Potency: inactive

## Cn1cc(-c2nc(N[C@@H]3CCCC[C@@H]3N)c(F)c3c2C(=O)NC3)cn1
[1]
  activity (max response): 8.72%
[2]
  activity change, negative = viability loss: 0.124% [at 3.81 µM]

## Cc1cc(C)c(/C=C2\C(=O)Nc3ccccc32)[nH]1
[1]
  activity (max response): 5.7% and 12.2%
[2]
  Potency: inactive

## Cc1cc(C)c2c(c1)[C@@H](N(Cc1cc(C(F)(F)F)cc(C(F)(F)F)c1)c1nnn(C)n1)CCCN2CC1CCC(C(=O)O)CC1 (stereo not given in full)
[1]
  activity (max response): -23.9%
[2]
  Potency: inactive

## CCCCN(CCN(CCCC)C(=O)N1CCOCC1)C(=O)N1CCOCC1
[1]
  activity (max response): 13.7%
[2]
  Potency: inactive

## CCCCCCn1c(=O)c2c(ncn2C)n(C)c1=O
[1]
  activity (max response): 14%
[2]
  Potency: inactive

## CC(C)N(CCCNC(=O)Nc1ccc(C(C)(C)C)cc1)C[C@H]1O[C@@H](n2ccc3c(N)ncnc32)[C@H](O)[C@@H]1O
[1]
  activity (max response): -3.92%
[2]
  Potency: inactive

## CC(O)Cn1cnc2c1c(=O)n(C)c(=O)n2C (stereo not given)
[1]
  activity (max response): -7.87%
[2]
  Potency: inactive

## CCCN1C[C@H](CSC)C[C@@H]2c3cccc4[nH]cc(c34)C[C@H]21
[1]
  activity (max response): -4.04%
[2]
  Potency: inactive

## CC(=O)Oc1ccc(C(=C2CCCCC2)c2ccc(OC(C)=O)cc2)cc1
[1]
  activity (max response): -5.44%
[2]
  Potency: inactive

## O=C(O)P(=O)(O)O
[1]
  activity (max response): 10.2%
[2]
  Potency: inactive

## N#C[C@@H]1C[C@@H]2C[C@@H]2N1C(=O)[C@@H](N)C12CC3CC(CC(O)(C3)C1)C2
[1]
  activity (max response): 7.26%
[2]
  Potency: inactive

## O=C(CCNC(=O)c1ccc(OC(F)(F)F)cc1)N[C@@H]1CCCc2ccccc21
[1]
  activity (max response): -26.4%
[2]
  Potency: inactive

## CC1(N)CCN(c2cnc(-c3cccc(Cl)c3Cl)c(N)n2)CC1
[1]
  activity (max response): -1.73%
[2]
  Potency: inactive

## CCc1c(-c2ccccc2C)nc2c(C#N)c[nH]n2c1=O
[1]
  activity (max response): 6.89% and 1.74%
[2]
  Potency: inactive

## OCCOCCN1CCN(C2=Nc3ccccc3Sc3ccccc32)CC1
[1]
  activity (max response): -9.48%
[2]
  Potency: inactive

## C[C@@H]1C[C@H]2[C@@H]3CCC4=CC(=O)C=C[C@]4(C)[C@@]3(F)[C@@H](O)C[C@]2(C)[C@H]1C(=O)CO
[1]
  activity (max response): 1.09%
[2]
  Potency: inactive

## CS(=O)(=O)c1ccc(-c2cnc(NCc3ccco3)n3cnnc23)cc1
[1]
  activity (max response): -12%
[2]
  Potency: inactive

## COC1=C2C[C@H](C)C[C@H](OC)[C@H](O)[C@@H](C)/C=C(/C)[C@H](OC(N)=O)[C@@H](OC)/C=C\C=C(\C)C(=O)NC(=CC1=O)C2=O
[1]
  activity (max response): -3.63%
[2]
  Potency: inactive

## COCCc1ccc(OCC(O)CNC(C)C)cc1 (stereo not given)
[1]
  activity (max response): -3.54%
[2]
  Potency: inactive

## C=CC[N+]1([C@H]2C[C@H]3[C@@H]4CC[C@H]5C[C@H](OC(C)=O)[C@@H](N6CCCCC6)C[C@]5(C)[C@H]4CC[C@]3(C)[C@H]2OC(=O)CC)CCCCC1
[1]
  activity (max response): -4.47%
[2]
  Potency: inactive

## COc1ccc(-c2cnc3c(-c4cccc5ncccc45)cnn3c2)cc1
[1]
  activity (max response): 5.61%
[2]
  Potency: inactive

## O=C1Cc2cc(C(=O)NC3C[C@H]4CC[C@@H](C3)N4S(=O)(=O)CC3CCN(CCCC(F)(F)F)CC3)c(Cl)cc2N1 (stereo not given in full)
[1]
  activity (max response): -5.12%
[2]
  Potency: inactive

## COCCOC(=O)C1=C(C)NC(C)=C(C(=O)OC(C)C)C1c1cccc([N+](=O)[O-])c1 (stereo not given)
[1]
  activity (max response): 7.46%
[2]
  Potency: inactive

## Cn1cc[nH]c1=S
[1]
  activity (max response): 12%
[2]
  Potency: inactive

## CN1C(=O)N(c2cc(Cl)cc(Cl)c2)C(=O)[C@]12CN(Cc1cc(C(=O)O)cs1)C[C@H]2c1ccc(C#N)cc1
[1]
  activity (max response): -17%
[2]
  Potency: inactive

## CCC(=O)O[C@]1(C(=O)COC)[C@@H](C)C[C@H]2[C@@H]3CCC4=CC(=O)C=C[C@]4(C)C3(F)[C@@H](O)C[C@@]21C (stereo not given in full)
[1]
  activity (max response): 1.6%
[2]
  Potency: inactive

## COc1ccc2[nH]c(S(=O)Cc3ncc(C)c(OC)c3C)nc2n1 (stereo not given)
[1]
  activity (max response): 4.99% and -14.4%
[2]
  Potency: inactive

## CCCCCCCCCCC[C@@H](C[C@@H]1OC(=O)[C@H]1CCCCCC)OC(=O)[C@H](CC(C)C)NC=O
[1]
  activity (max response): 4.97%
[2]
  Potency: inactive

## COc1cccc(-c2c(C)n(Cc3c(F)cccc3C(F)(F)F)c(=O)n(C[C@H](NCCCC(=O)O)c3ccccc3)c2=O)c1F
[1]
  activity (max response): 3.23% and 7.63%
[2]
  Potency: inactive

## Cc1ccc(NS(=O)(=O)c2ccc3c(c2)C2C=CCC2C(c2ccc(C(=O)O)cc2)N3)cc1C (stereo not given)
[1]
  activity (max response): -1.16%
[2]
  Potency: inactive

## CC(C)(c1ccc(OCC(O)CO)cc1)c1ccc(OCC(O)CCl)cc1 (stereo not given)
[1]
  activity (max response): -21.2%
[2]
  Potency: inactive

## C=C[C@H]1CN2CC[C@H]1C[C@H]2[C@H](O)c1ccnc2ccc(OC)cc12
[1]
  activity (max response): -6.74%
[2]
  Potency: inactive

## CC(C)(C)C(=O)CN1C(=O)[C@H](NC(=O)Nc2cccc(C(=O)O)c2)CN(C2CCCCC2)c2ccccc21
[1]
  activity (max response): 11.5%
[2]
  Potency: inactive

## O=C(CS)Nc1ccccc1
[1]
  activity (max response): -14.1%
[2]
  Potency: inactive

## C[N+]1(C)CCC(OC(=O)C(O)(c2ccccc2)C2CCCC2)C1 (stereo not given)
[1]
  activity (max response): 7.55%
[2]
  Potency: inactive

## Cn1cc(S(C)=O)c(=O)c2ccc(F)cc21 (stereo not given)
[1]
  activity (max response): 8.71%
[2]
  Potency: inactive

## CC(C)(CO)n1cc(C(=O)c2cncc(NC(=O)Cc3ccc(Cl)cn3)c2)c2cnc(N)nc21
[1]
  activity (max response): -13.5%
[2]
  Potency: inactive

## CCc1cc2c(c(OCC(F)(F)F)c(C(=O)NC3CCN(C(=O)CO)CC3)n2C)c(=O)n1CC(=O)c1ccccc1
[1]
  activity (max response): -16.3%
[2]
  Potency: inactive

## N[C@H](Cc1c[nH]c2ccccc12)C(=O)O
[1]
  activity (max response): 5.49%
[2]
  Potency: inactive

## CO/N=C(\C(=O)N[C@@H]1C(=O)N2C(C(=O)O)=C(CSc3nc(=O)c(O)nn3C)CS[C@H]12)c1csc(N)n1
[1]
  activity (max response): 16.1%
[2]
  Potency: inactive

## CN1C(=O)N[C@@H](Cc2c[nH]c3c(Cl)cccc23)C1=O
[1]
  activity (max response): -3.59%
[2]
  Potency: inactive

## C=C[C@@]1(C)CC(=O)[C@]2(O)[C@@]3(C)[C@@H](O)CCC(C)(C)[C@@H]3[C@H](O)[C@H](OC(C)=O)[C@@]2(C)O1
[1]
  activity (max response): 4.29%
[2]
  Potency: inactive

## Oc1c(Cl)cc(Cl)cc1Sc1cc(Cl)cc(Cl)c1O
[1]
  Potency: 20.6 µM (active)
[2]
  Potency: 20.6 µM (active)

## O=C(O)c1ccccc1-c1ccc(/C=c2\sc3nc4cc(Br)cnc4n3c2=O)o1
[1]
  activity (max response): -2.9%
[2]
  Potency: inactive

## O=C(c1cc(O)c(O)c(O)c1)c1ccc(O)c(O)c1O
[1]
  activity (max response): 4.03%
[2]
  Potency: inactive

## CC(C)NC(=O)N1CC[C@H](N=C2Nc3cc(F)ccc3N(CC(F)F)c3ccc(Cl)cc32)C1
[1]
  activity (max response): -16%
[2]
  Potency: inactive

## CCN(CC)CCNC(=O)c1cc(Br)c(N)cc1OC
[1]
  activity (max response): -8.12%
[2]
  Potency: inactive

## CCC[C@H](NC(=O)[C@@H]1[C@H]2CCC[C@H]2CN1C(=O)[C@@H](NC(=O)[C@@H](NC(=O)c1cnccn1)C1CCCCC1)C(C)(C)C)C(=O)C(=O)NC1CC1
[1]
  activity (max response): -27.4%
[2]
  Potency: inactive

## CC(=O)Oc1cccc2c1C(=O)c1c(OC(C)=O)cc(C(=O)O)cc1C2=O
[1]
  activity (max response): -7.7%
[2]
  Potency: inactive

## COc1ccc([C@@H](O)[C@@H](C)Oc2ccc([C@H]3O[C@H](c4ccc(O[C@H](C)[C@H](O)c5ccc(OC)c(OC)c5)c(OC)c4)[C@H](C)[C@H]3C)cc2OC)cc1OC
[1]
  Potency: 0.316 µM (active)
[2]
  Potency: 1.78 µM (active)

## CC[N+](CC)(CCNC(=O)C(=O)NCC[N+](CC)(CC)Cc1ccccc1Cl)Cc1ccccc1Cl
[1]
  activity (max response): -1.37%
[2]
  Potency: inactive

Source: PubChem BioAssay (NCATS)
